Laboratory results from ChEMBL document CHEMBL3433997, “St. Jude Leishmania screening dataset” (2016).

How the values were obtained:
Type in all cases: functional
[1] = biological target: Solute carrier family 2, facilitated glucose transporter member 1 (Homo sapiens) (UniProt P11166); test: ST_JUDE_LEISH: Cytotoxicity at 2uM final concentration against transgenic Leishmania Mexicana promastigotes LmGLUT1 that are glucose transport deficient and complemented with the human glucose transporter GLUT1. Activity is measured by DNA content using SYBR green in vitro
[2] = biological target: Hexose transporter 1 (Plasmodium falciparum) (UniProt O97467); test: ST_JUDE_LEISH: Cytotoxicity at 2uM final concentration against transgenic Leishmania Mexicana promastigotes LmPfHT that are glucose transport deficient and complemented with the Plasmodium falciparum hexose transporter. Activity is measured by DNA content using SYBR green in vitro
[3] = biological target: Glucose transporter (Leishmania mexicana) (UniProt O61059); test: ST_JUDE_LEISH: Cytotoxicity at 2uM final concentration against transgenic Leishmania Mexicana promastigotes LmGT2 that are glucose transport deficient and complemented with the L. Mexicana glucose transporter 2. Activity is measured by DNA content using SYBR green in vitro

Chain of Solute carrier family 2, facilitated glucose transporter member 1 (Homo sapiens) (P11166 whole entry): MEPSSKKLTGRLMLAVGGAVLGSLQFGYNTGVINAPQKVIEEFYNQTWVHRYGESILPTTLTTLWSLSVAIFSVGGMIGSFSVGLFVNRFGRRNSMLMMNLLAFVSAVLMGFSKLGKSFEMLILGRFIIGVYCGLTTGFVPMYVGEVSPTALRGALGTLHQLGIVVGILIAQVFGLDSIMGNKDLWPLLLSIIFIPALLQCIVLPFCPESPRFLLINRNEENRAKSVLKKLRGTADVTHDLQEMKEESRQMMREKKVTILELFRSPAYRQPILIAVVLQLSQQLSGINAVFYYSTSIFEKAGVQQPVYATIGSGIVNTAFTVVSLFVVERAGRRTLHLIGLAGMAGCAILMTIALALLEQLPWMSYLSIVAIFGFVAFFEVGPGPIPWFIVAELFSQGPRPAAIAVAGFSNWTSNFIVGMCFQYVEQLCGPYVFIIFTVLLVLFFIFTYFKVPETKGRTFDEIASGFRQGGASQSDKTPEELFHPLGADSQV

Row | SMILES | inhibition [1] [%] | inhibition [2] [%] | inhibition [3] [%]
1 | CCN(CCCN1CCCCC1)c1cc(C)nc(Nc2ccc(C(F)(F)F)cc2)n1 | 3.6 | 3.63 | 3.9
2 | COc1ccc2c(N/N=C/c3cccc([N+](=O)[O-])c3)cc(C)nc2c1 | 1.12 | 4.05 | 0.63
3 | CC(C)NCC(O)Cn1c2ccc(Br)cc2c2cc(Br)ccc21 (configuration not stated) | 0.74 | 0.92 | 0.36
4 | Cn1cnc2c(SCc3ccccc3OCc3ccccc3)ncnc21 | 6.91 | 5.44 | 4.68
5 | Fc1cc(Cl)ccc1Nc1ccnc2cc(-c3ccc(CN4CCOCC4)o3)ccc12 | 20.6 | 52.9 | 43.6
6 | Cc1cccc2nc(-c3ccc(-c4ccc(CNCc5cccc(N)c5)cc4)cc3)[nH]c12 | 24.1 | 30.9 | 14.9
7 | CN(C)CCN(C)Cc1nc(-c2ccc3c(Nc4ccc(Oc5ccccc5)cc4)ccnc3c2)cs1 | 2.99 | 3.38 | 2.65
8 | Cc1ccccc1C1CCN(c2ccc(C(=O)Nc3ccccc3)cn2)CC1 | -0.55 | -0.98 | -5.64
9 | COc1ccc2nccc([C@@H](O)CN3CCC(NS(=O)(=O)c4cc5c(cc4Cl)SCC(=O)N5)CC3)c2c1 | 1.57 | 1.6 | -0.41
10 | Cc1cccc2nc(-c3cccc(-c4cccc(CN5CCC(CO)CC5)c4)c3)[nH]c12 | 9.53 | 8.91 | 8.87
11 | Oc1cc(Nc2ccnc3cc(-c4ccc(CN5CCCCC5)o4)ccc23)c(Cl)cc1F | 3.23 | 6.46 | 3.68
12 | N#Cc1ccc(CN2CCC(Oc3ccc(NC(=O)c4ccsc4)cc3Cl)C2)cc1 (configuration not stated) | 8.19 | 11.8 | 8.45
13 | CCCC(C)Nc1nc(C)cc(N[C@@H](CC(C)C)C(=O)NC2CCCC2)n1 (some centres not stated) | 2.53 | 4.34 | 3.26
14 | Cc1sc2nc(CSc3ccccc3)nc(N3CCN(CC(=O)N4CCCC4)CC3)c2c1C | 5.03 | 5.88 | 1.41
15 | Cc1nc(C)c(C2CCC(c3ccc(Cl)cc3)CC2)c(O)c1Cl (configuration not stated) | 5.98 | 56.3 | -0.48
16 | CN(C)CCOc1ccc2c(c1)OC(C)(C)C=C2c1cccc2ccccc12 | 4.01 | 3.57 | 3.75
17 | O=C(O)CNCC(O)c1ccccc1 (configuration not stated) | 0.32 | -0.04 | 0.29

Row | SMILES | inhibition [1] [%] | inhibition [2] [%] | inhibition [3] [%]
18 | CC(C)NCc1cccc(-c2cccc(NC(=O)c3ccc(C#N)cc3)c2)c1 | -1.2 | 1.04 | -1.22
19 | CCN(CC)C(=O)C1CCN(C(C(=O)N2CCN(CC(=O)N3CCCC3)CC2)c2cc3ccccc3o2)CC1 (configuration not stated) | 2.21 | 0.62 | 1.61
20 | CCN(CCN(C)C)Cc1ccc(-c2ccc(NS(=O)(=O)c3cccc(Cl)c3)cc2)cc1 | 7.37 | 0.64 | -1.5
21 | Cn1cncc1C(=O)Nc1cccc(-c2cccc(-c3nc4cc(C(F)(F)F)ccc4[nH]3)c2)c1 | -1.02 | 2.87 | -0.89
22 | O=C(Cc1ccccc1)NC(c1ccccc1)c1ccc2cccnc2c1O (configuration not stated) | 2.31 | 0.51 | -1.17
23 | Cc1cc(Nc2ccnc(-c3ccc(Cl)cc3)n2)ccn1 | 7.95 | 8.43 | 8.52
24 | Nc1ncc(-c2ccsc2)cc1-c1nc2ccccc2[nH]1 | 2.86 | 6.79 | 2.5
25 | O=C(N[C@@H](Cc1ccccc1)[C@H](O)CNCCC(F)(F)F)c1cccc(OCC2CC2)c1 | -0.59 | -0.22 | 0.56
26 | COc1ccc2nc(C)cc(Nc3ccc(Oc4ccc(Br)c5ccccc45)c(Cl)c3)c2c1 | 9.47 | 8.7 | 3.21
27 | S=C(NCCCCCN1CCC(c2c[nH]c3ccccc23)CC1)Nc1cccc(I)c1 | 0.7 | 1.62 | -1.76
28 | Nc1c2c(nc3cc(NC(=O)c4ccc([N+](=O)[O-])cc4)ccc13)CCCC2 | 5.2 | 9.51 | 4.23
29 | O=C(/C=C/c1ccc(Cl)c(Cl)c1)NCCCCCN1CCCN(C(=O)Nc2ccc(Br)cc2)CC1 | 10.6 | 10.3 | 10.2
30 | OC1(c2ccccc2)CCN(Cc2cccc(-c3c[nH]c4nc(NC5CCCC5)ncc34)c2)C1 (configuration not stated) | 3.82 | 3.3 | 4.81
31 | O=S(=O)(c1cccc(Br)c1)N1CCCCC(c2ccc(C(F)(F)F)cc2)=N1 | 1.84 | 3.68 | 2.2
32 | Cc1cccc2nc(-c3ccc(-c4ccc(CNCCNC(=O)c5ccnn5C)cc4)cc3)[nH]c12 | -0.55 | 1.46 | -2.49
33 | COC(=O)c1ccc(OCC(C)NCC(O)c2cccc(C(F)(F)F)c2)cc1 (configuration not stated) | 10.7 | 8.32 | 8.64
34 | CN1CCN(c2ccnc3cc4c(cc23)N(C(=O)Nc2ccc3c(c2)CCCC3=O)CC4)CC1 | 1.37 | 1.56 | 0.75
